Data from the antibiotic and cytotoxicity screens of Wong et al. (2023).
In all, about 39,000 compounds went through this assay and about 3,300 (8.5%) were called active. The sample as a whole holds a higher share of actives than the screen did.

The molecules below were run on HepG2 (assay: cytotoxicity call (relative viability < 0.9)). Conditions: 10 µM.
For `C[C@@H]1CCCCO[C@H](CN(C)Cc2ccc(Cl)c(Cl)c2)[C@@H](C)CN([C@H](C)CO)C(=O)c2cc(NC(=O)Cc3ccccc3)ccc2O1`, the cytotoxicity call was “active”. `COCC(=O)N1C[C@H](C)[C@H](OC)CN(C)C(=O)c2cc(NC(=O)Nc3cccc(F)c3)ccc2OC[C@@H]1C` was tested, and the cytotoxicity call was “inactive”. With `CN1CCN(C(=O)C[C@H]2CC[C@H]3[C@@H](COC[C@H](O)CN3C(=O)C3CC3)O2)CC1` the cytotoxicity call was “inactive”. `C[C@H]1CN([C@@H](C)CO)C(=O)Cc2cc(NC(=O)Nc3ccccc3)ccc2O[C@H]1CN(C)Cc1ccc(Oc2ccccc2)cc1` was tested, and the cytotoxicity call was “active”. `O=C(CN1C(=O)c2ccccc2C1=O)N1CCNCC1` was tested, and the cytotoxicity call was “inactive”. With `CCS(=O)(=O)Nc1ccc2c(c1)C(=O)N(C)[C@@H]1CC[C@H](CC(=O)NCc3ccc(OC)cc3)O[C@@H]1CO2` the cytotoxicity call was “inactive”. In the case of `COc1ccc(CN(C)C[C@@H]2Oc3c(NS(=O)(=O)c4cn(C)cn4)cccc3C(=O)N([C@@H](C)CO)C[C@@H]2C)cc1`, the cytotoxicity call was “inactive”. For `CC(=O)N[C@@H](Cc1cccc(F)c1)C(=O)O`, the cytotoxicity call was “inactive”. For `COc1ccc(NC(=O)N(C)C[C@H]2Oc3ccc(NC(=O)CCCCCC(=O)Nc4ccccc4N)cc3C(=O)N([C@@H](C)CO)C[C@H]2C)cc1`, the cytotoxicity call was “inactive”. In the case of `C[C@@H]1CCCCO[C@H](CN(C)Cc2ccc3c(c2)OCO3)[C@@H](C)CN([C@@H](C)CO)C(=O)c2cc(NC(=O)Nc3ccccc3)ccc2O1`, the cytotoxicity call was “inactive”. With `C[C@H](CO)N1C[C@H](C)[C@@H](CN(C)C(=O)Nc2ccccc2C(F)(F)F)OCc2cn(nn2)CCCC1=O` the cytotoxicity call was “inactive”. With `C[C@H](CO)N1C[C@H](C)[C@H](CN(C)S(=O)(=O)c2ccc3ccccc3c2)OCc2cn(nn2)CCCC1=O` the cytotoxicity call was “inactive”. `C[C@@H]1CCCCO[C@@H](CN(C)Cc2ccc(Cl)c(Cl)c2)[C@@H](C)CN([C@H](C)CO)C(=O)c2cc(NC(=O)Nc3ccc(F)cc3)ccc2O1` was tested, and the cytotoxicity call was “inactive”. For `O=C(C[C@@H]1C[C@H]2c3cc(NS(=O)(=O)c4ccc(F)cc4)ccc3O[C@H]2[C@H](CO)O1)NC1CCCCC1`, the cytotoxicity call was “inactive”. For `C[C@@H]1CCCCO[C@H](CN(C)C(=O)Nc2cccc3ccccc23)[C@@H](C)CN([C@@H](C)CO)C(=O)c2cc(NC(=O)C3CCCCC3)ccc2O1`, the cytotoxicity call was “inactive”. For `C[C@@H]1CN([C@@H](C)CO)C(=O)c2cc(NC(=O)Nc3ccc(C(F)(F)F)cc3)ccc2O[C@@H]1CN(C)Cc1ccncc1`, the cytotoxicity call was “inactive”. In the case of `COc1ccc(S(=O)(=O)Nc2ccc3c(c2)C(=O)N([C@H](C)CO)C[C@H](C)[C@H](CN(C)C(=O)C2CCCCC2)OCCCC[C@H](C)O3)cc1`, the cytotoxicity call was “active”. In the case of `CC(C)N1C[C@H](C)[C@@H](CN(C)Cc2ccc(Oc3ccccc3)cc2)Oc2c(NC(=O)c3ccccn3)cccc2C1=O`, the cytotoxicity call was “inactive”. In the case of `C[C@H]1CN([C@@H](C)CO)C(=O)Cc2cc(NS(=O)(=O)c3ccccc3)ccc2O[C@H]1CN(C)Cc1ccc2c(c1)OCO2`, the cytotoxicity call was “inactive”. For `NC(=O)CSCC(=O)Nc1ccccc1F`, the cytotoxicity call was “inactive”. `C[C@H](NC(=O)N(C)C[C@@H]1OCc2ccccc2-c2c(n(C)c3ccccc23)C(=O)N([C@@H](C)CO)C[C@H]1C)c1ccccc1` was tested, and the cytotoxicity call was “inactive”. `COc1ccc(CN(C)C[C@@H]2OCCCC[C@@H](C)Oc3ccc(NC(=O)Nc4cccc5ccccc45)cc3C(=O)N([C@@H](C)CO)C[C@H]2C)cc1` was tested, and the cytotoxicity call was “active”. In the case of `Cc1ccc(S(=O)(=O)Nc2ccc3c(c2)C(=O)N([C@@H](C)CO)C[C@@H](C)[C@@H](CN(C)S(=O)(=O)c2ccc(F)cc2)O3)cc1`, the cytotoxicity call was “inactive”. In the case of `COc1ccc(S(=O)(=O)Nc2ccc3c(c2)CC(=O)N([C@H](C)CO)C[C@@H](C)[C@@H](CN(C)C(=O)Nc2c(C)noc2C)O3)cc1`, the cytotoxicity call was “inactive”. In the case of `O=C(c1cccnc1)N1CCOCC1`, the cytotoxicity call was “active”. `C[C@@H]1CN([C@@H](C)CO)C(=O)c2cccc(NC(=O)Nc3cccc4ccccc34)c2O[C@H]1CN(C)C(=O)Nc1ccccc1` was tested, and the cytotoxicity call was “active”. For `C[C@@H]1CCCCO[C@H](CN(C)C(=O)C2CCCCC2)[C@@H](C)CN([C@@H](C)CO)C(=O)c2cc(NS(=O)(=O)c3ccc(F)cc3)ccc2O1`, the cytotoxicity call was “inactive”. With `CC(C)NC(=O)Nc1ccc2c(c1)C(=O)N([C@@H](C)CO)C[C@H](C)[C@@H](CN(C)Cc1ccc(C(=O)O)cc1)O2` the cytotoxicity call was “inactive”. For `O=S(=O)([O-])NC1CCCCC1.[Na+]`, the cytotoxicity call was “inactive”. In the case of `O=C(C[C@@H]1CC[C@H](NC(=O)CN2CCOCC2)[C@@H](CO)O1)NC1CCC1`, the cytotoxicity call was “inactive”. `C[C@H](CO)N1C[C@H](C)[C@@H](CN(C)S(=O)(=O)c2ccccc2F)Oc2ncc(C#Cc3ccccc3)cc2C1=O` was tested, and the cytotoxicity call was “inactive”. For `COc1ccc(OCCC(=O)NN)cc1`, the cytotoxicity call was “inactive”. `CNc1ccc(-c2nc(N3CCOCC3)c3sc(CN(C)c4ncc(C(=O)NO)cn4)cc3n2)cn1` was tested, and the cytotoxicity call was “active”. For `COc1ccc(CN(C)C[C@H]2Oc3ccc(NC(=O)CCCN(C)C)cc3C(=O)N([C@H](C)CO)C[C@H]2C)cc1`, the cytotoxicity call was “inactive”. In the case of `Nc1ccc([C@@H](O)[C@@H](O)CO)cc1`, the cytotoxicity call was “inactive”. In the case of `C[C@H](CO)N1C[C@H](C)[C@@H](CN(C)Cc2ccc(Oc3ccccc3)cc2)Oc2ccc(NC(=O)C3CCCCC3)cc2CC1=O`, the cytotoxicity call was “inactive”. With `COc1ccc([Si](C)(C)[C@@H]2[C@@H](CCO)O[C@]3(C(=O)N(Cc4ccc(N(C=O)c5ccccc5)cc4)c4ccccc43)[C@H]2C)cc1` the cytotoxicity call was “active”. With `C[C@H]1CCCCO[C@H](CN(C)CC2CC2)[C@@H](C)CN([C@@H](C)CO)C(=O)c2cc(NC(=O)Nc3ccc(C(F)(F)F)cc3)ccc2O1` the cytotoxicity call was “inactive”.
